Reference: PubChem BioAssay (Tox21)
Results filed as inconclusive are left out. Activity calls are given as the source filed them. Unless noted, calls follow the shape of the dose curve; as a rule, active = well fitted curve in the direction sought with a large enough effect in the repeat runs; inconclusive = weak or mixed curves; inactive = no such curve, though single readings can be large; an effect the other way counts as inactive or inconclusive.

Legend:
[1] = biological target: Retinoic acid receptor RXR-alpha (Homo sapiens) (UniProt P19793); assay: qHTS assay to identify small molecule agonists of the RXR signaling pathway (AID 1159527; calls by dose curve; also: nearly all actives have a fitted effect of over 35% in size; also: potency is read from the fitted curve at half-maximal effect)
Procedure, shortened: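 Agonist mode; 9-cis retinoic acid positive control. HEK 293T UAS-bla reporter cells, 2% charcoal-stripped FBS, 16 hr compound exposure at 37 C/5% CO2. LiveBLAzer B/G FRET substrate 2 hr RT; ex 405, em 460/530 nm.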

[2] = qHTS assay to identify small molecule agonists of the RXR signaling pathway - cell viability counter screen (AID 1159529); also: series mostly up to about 77 µM; nearly all actives have a fitted effect of over 50% in size
Procedure, shortened: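 Luminescence from CellTiter-Glo (30 min, RT) measured viability in the same wells as the beta-lactamase reporter readout. Cells: GeneBLAzer RXR-alpha HEK 293T, 2% charcoal-stripped FBS. Compound exposure 16 hr, 37 C.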

[3] = qHTS assay to identify small molecule antagonists of the retinoic acid receptor (RAR) signaling pathway (AID 1159552; also: nearly all actives have a fitted effect of over 50% in size; also: potency is read from the fitted curve at half-maximal effect)
Procedure, shortened: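 Luminescence from a RARE luciferase reporter in C3RL4 cells served as read-out. Cells received compounds together with 1 uM final retinol and incubated 6 hr at 37 C before detection reagent was added for 30 min at room temperature.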

[4] = qHTS assay to identify small molecule antagonists of the estrogen related receptor (ERR) signaling pathway from Tox21 library - cell viability counter screen (AID 1224834); also: nearly all actives have a fitted effect of over 30% in size; also: potency is read from the fitted curve at half-maximal effect
Procedure, shortened: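 Cytotoxicity of test substances is gauged in the same ERR cells used for the antagonist screen, after 17.5 h of compound treatment at 37 C, by CellTiter-Fluor fluorescence measured after 30 min.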

[5] = biological target: Luciferin 4-monooxygenase (Photinus pyralis) (UniProt P08659); assay: qHTS assay to identify small molecule inhibitors of firefly luciferase (AID 1224835); also: nearly all actives have a fitted effect of over 25% in size; also: potency is read from the fitted curve at half-maximal effect
Procedure, shortened: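 Inhibition of purified Photinus luciferase is measured by luminescence. Substrate levels (D-luciferin, ATP) sit at their KM values. Each compound is tested in a concentration series.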

[6] = qHTS assay to identify small molecule agonists of the constitutive androstane receptor (CAR) signaling pathway - cell viability counter screen (AID 1224836); also: nearly all actives have a fitted effect of over 45% in size; also: potency is read from the fitted curve at half-maximal effect
Procedure, shortened: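 Viability read-out: CellTiter-Fluor fluorescence after 23 h compound exposure at 37 C/5% CO2 in double-stable HepG2-CYP2B6-hCAR cells, with PK11195 present at 0.75 uM final; compounds tested in 15-point titration.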

[7] = qHTS assay to identify small molecule antagonists of the constitutive androstane receptor (CAR) signaling pathway - cell viability counter screen (AID 1224837); also: nearly all actives have a fitted effect of over 45% in size; also: potency is read from the fitted curve at half-maximal effect
Procedure, shortened: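 Multiplexed cytotoxicity read-out for the CAR antagonist screen: double-stable HepG2-CYP2B6-hCAR cells co-treated with 50 nM CITCO (final) and compound over 15 concentrations, incubated 23 hr, then assessed by CellTiter-Fluor fluorescence.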

[8] = biological target: Nuclear receptor subfamily 1 group I member 3 (Homo sapiens) (UniProt Q14994); assay: qHTS assay to identify small molecule antagonists of the constitutive androstane receptor (CAR) signaling pathway (AID 1224838); also: nearly all actives have a fitted effect of over 40% in size; also: potency is read from the fitted curve at half-maximal effect
Procedure, shortened: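 Compounds were titrated across 15 concentrations onto HepG2 cells double-stably expressing hCAR and a CYP2B6-2.2kb reporter, together with 50 nM CITCO (final). After 24 h at 37 C, luciferase activity was measured by luminescence.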

[9] = biological target: Nuclear receptor subfamily 1 group I member 3 (Homo sapiens) (UniProt Q14994); assay: qHTS assay to identify small molecule agonists of the constitutive androstane receptor (CAR) signaling pathway (AID 1224839); also: nearly all actives have a fitted effect of over 15% in size; also: potency is read from the fitted curve at half-maximal effect
Procedure, shortened: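 Luminescence read-out (ONE-Glo, 30 min, room temperature) from double-stable HepG2-CYP2B6-hCAR cells exposed 24 h to 15-point compound series in presence of 0.75 uM PK11195 final.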

[10] = qHTS assay to identify small molecule antagonists of the estrogen related receptor signaling pathway with the pleiotropic PPARgamma coactivator (PGC) from Tox21 10K library - cell viability counter screen (AID 1224840; active = well fitted cell-killing curve with a large enough effect in the repeat runs, not every such curve was filed as active; also: nearly all actives have a fitted effect of over 40% in size; also: potency is read from the fitted curve at half-maximal effect)
Procedure, shortened: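 Step one, plate 2,000 PGC/ERR cells per well; step two, incubate 6 h at 37 C/5% CO2; step three, pin-transfer compounds; step four, incubate 17.5 h; step five, add CellTiter-Fluor and read fluorescence after 30 min.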

[11] = qHTS assay to identify small molecule antagonists of the retinoid acid receptor (RAR) signaling pathway - cell viability counter screen (AID 1159551); also: nearly all actives have a fitted effect of over 35% in size; also: potency is read from the fitted curve at half-maximal effect
Procedure, shortened: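 Cytotoxicity counter screen in C3RL4 cells: 6 h compound exposure with 1 uM retinol (final), viability from cellular ATP by luminescence.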

[12] = qHTS assay to identify small molecule antagonists of the estrogen related receptor (ERR) signaling pathway - cell viability counter screen (AID 1224818);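 also: series mostly up to about 46 µM; viability measured after 17.5 h of compound exposure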
Procedure, shortened: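 Cells carrying the ERR pathway reporter were seeded and incubated for 6 hours before compound addition. After a 17.5-hour exposure at 37 C, live-cell protease activity was measured by CellTiter-Fluor fluorescence following 30 minutes of incubation.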

[13] = qHTS assay to identify small molecule antagonists of the estrogen related receptor (ERR) signaling pathway (AID 1224819;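 also: luminescence from an ERR-driven luciferase reporter measured with One-Glo reagent; series mostly up to about 46 µM; nearly all actives have a fitted effect of over 50% in size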)
Procedure, shortened: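 Compounds dissolved in DMSO were pin-transferred onto ERR cells that had been plated 6 h earlier, and cells were then incubated 18 h at 37 C; signal was luciferase luminescence via One-Glo.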

[14] = qHTS assay to identify small molecule agonists of the estrogen related receptor (ERR) signaling pathway (AID 1224820)
Procedure, shortened: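 Cells: ERR line from NTP, 2,000/well. Pre-incubation 6 h, 37 C/5% CO2. Compound (DMSO) pin transfer, 18 h 37 C. One-Glo, 30 min RT, luminescence.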

[15] = system: estrogen-related receptor alpha (ERRalpha) with PGC-1alpha coactivator, human; assay: qHTS assay to identify small molecule antagonists of the estrogen related receptor signaling pathway with the pleiotropic PPARgamma coactivator (PGC) (AID 1224821; calls by dose curve;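 also: series mostly up to about 46 µM; lower luminescence signal means antagonism of PGC/ERR signalling; nearly all actives have a fitted effect of over 50% in size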)
Procedure, shortened: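 Luminescent read-out (One-Glo, 30 min at room temperature) following 18 h treatment of PGC/ERR cells at 37 C with compounds delivered in DMSO. Cells had settled 6 h at 37 C/5% CO2 before dosing.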

[16] = qHTS assay to identify small molecule antagonists of the estrogen related receptor signaling pathway with the pleiotropic PPARgamma coactivator (PGC) cell viability counter screen (AID 1224822;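 also: series mostly up to about 46 µM; viability read after 17.5 h compound exposure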)
Procedure, shortened: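 Seed PGC/ERR cells (2,000/well); incubate 6 h at 37 C/5% CO2; pin-transfer compounds in DMSO; incubate 17.5 h at 37 C; add CellTiter-Fluor; after 30 min read fluorescence.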

[17] = qHTS assay to identify small molecule agonists of the estrogen related receptor signaling pathway with the pleiotropic PPARgamma coactivator (PGC) (AID 1224823)
Procedure, shortened: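 Steps: plate PGC/ERR cells at 2,000 cells/well; incubate 6 h, 37 C/5% CO2; pin-transfer compounds (DMSO); incubate 18 h, 37 C; add One-Glo; 30 min RT; read luminescence.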

[18] = qHTS assay to identify small molecule antagonists of the estrogen related receptor signaling pathway with the pleiotropic PPARgamma coactivator (PGC) from Tox21 10K library (AID 1224841; call rule not given here; also: potency is read from the fitted curve at half-maximal effect)
Procedure, shortened: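 Antagonism in this quantitative HTS is taken from loss of luciferase signal in PGC/ERR cells. Cells (2,000/well) are treated with compounds in DMSO after a 6 h settling period and read by One-Glo luminescence after 18 h.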

[19] = qHTS assay to identify small molecule agonists of the estrogen related receptor signaling pathway with the pleiotropic PPARgamma coactivator (PGC) from Tox21 10K library (AID 1224842); also: nearly all actives have a fitted effect of over 15% in size; also: potency is read from the fitted curve at half-maximal effect
Procedure, shortened: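 Luminescence from One-Glo (30 min, room temperature) measured after PGC/ERR cells had 18 h at 37 C with pinned compound (23 nL in DMSO). Cells had been seeded at 2,000 per well and pre-incubated 6 h.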

[20] = qHTS assay to identify small molecule agonists of the retinoic acid receptor (RAR) signaling pathway (AID 1159553); also: potency is read from the fitted curve at half-maximal effect
Procedure, shortened: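 Agonist activity was scored in C3RL4 cells bearing a retinoic acid response element luciferase construct. Cells were treated with compounds for 6 hr at 37 C, and luciferase signal was measured as luminescence.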

Measured: Potency

Nuclear receptor subfamily 1 group I member 3 (Homo sapiens), sequence (Q14994 whole entry, looked up): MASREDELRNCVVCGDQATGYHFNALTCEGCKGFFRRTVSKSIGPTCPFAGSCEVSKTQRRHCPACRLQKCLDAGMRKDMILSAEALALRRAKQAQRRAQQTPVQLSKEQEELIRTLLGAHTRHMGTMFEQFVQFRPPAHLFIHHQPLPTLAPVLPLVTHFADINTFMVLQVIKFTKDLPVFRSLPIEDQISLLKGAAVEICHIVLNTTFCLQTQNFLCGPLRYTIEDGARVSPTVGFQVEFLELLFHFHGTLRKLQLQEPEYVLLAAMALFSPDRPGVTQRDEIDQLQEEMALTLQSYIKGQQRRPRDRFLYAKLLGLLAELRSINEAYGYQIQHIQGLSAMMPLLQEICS
Luciferin 4-monooxygenase (Photinus pyralis), sequence (P08659 whole entry, looked up): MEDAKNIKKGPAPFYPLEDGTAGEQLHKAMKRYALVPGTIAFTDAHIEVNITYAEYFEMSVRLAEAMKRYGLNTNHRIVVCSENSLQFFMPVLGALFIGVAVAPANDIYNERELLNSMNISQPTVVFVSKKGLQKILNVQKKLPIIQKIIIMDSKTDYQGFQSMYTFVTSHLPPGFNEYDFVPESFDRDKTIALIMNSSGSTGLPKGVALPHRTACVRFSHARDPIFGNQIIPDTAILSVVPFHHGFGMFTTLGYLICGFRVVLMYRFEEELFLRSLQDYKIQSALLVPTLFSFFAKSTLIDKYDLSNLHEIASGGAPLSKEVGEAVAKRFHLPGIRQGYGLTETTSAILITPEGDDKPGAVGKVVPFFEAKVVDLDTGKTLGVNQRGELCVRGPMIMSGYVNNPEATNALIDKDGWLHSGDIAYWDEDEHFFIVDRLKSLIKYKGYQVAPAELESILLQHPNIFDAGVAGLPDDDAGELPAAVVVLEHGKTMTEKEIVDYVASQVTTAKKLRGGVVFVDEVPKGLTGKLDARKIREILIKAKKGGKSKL
Retinoic acid receptor RXR-alpha (Homo sapiens), sequence (P19793 whole entry, looked up): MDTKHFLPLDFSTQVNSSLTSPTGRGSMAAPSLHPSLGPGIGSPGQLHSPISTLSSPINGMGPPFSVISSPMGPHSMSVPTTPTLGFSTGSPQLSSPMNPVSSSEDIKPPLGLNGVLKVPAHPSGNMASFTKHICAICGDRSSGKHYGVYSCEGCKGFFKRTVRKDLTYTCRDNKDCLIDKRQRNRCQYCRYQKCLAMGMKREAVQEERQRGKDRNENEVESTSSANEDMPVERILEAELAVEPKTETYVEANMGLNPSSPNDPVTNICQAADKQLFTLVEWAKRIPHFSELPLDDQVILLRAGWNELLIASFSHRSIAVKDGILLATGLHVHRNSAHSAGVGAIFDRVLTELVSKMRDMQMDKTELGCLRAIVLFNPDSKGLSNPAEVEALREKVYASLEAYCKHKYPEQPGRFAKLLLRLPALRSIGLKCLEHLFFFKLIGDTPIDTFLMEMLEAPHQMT

Cc1cc(CCCOc2c(C)cc(-c3noc(C(F)(F)F)n3)cc2C)on1
inactive: [1] | [2] | [3] | [4] | [5] | [6] | [7] | [8] | [10]
active: [9] 23.7 µM

CC(CCc1ccc(O)cc1)NCCc1ccc(O)c(O)c1 (configuration not stated)
not listed: [3] | [7] | [8] | [9] | [20]
inactive: all other assays above

C[C@@H]1C[C@H]2[C@@H]3CCC4=CC(=O)C=C[C@]4(C)[C@@]3(F)[C@@H](O)C[C@]2(C)[C@@]1(O)C(=O)COP(=O)(O)O
inactive: [1] | [2] | [11] | [4] | [5] | [6] | [10]

CC(=O)C(C)=O
inactive: [1] | [2] | [11] | [12] | [16] | [4] | [6] | [7] | [9] | [10]

C=C(C)C(=O)OCCC(F)(F)C(F)(F)C(F)(F)C(F)(F)C(F)(F)C(F)(F)F
inactive: [1] | [2] | [11] | [4] | [5] | [6] | [7] | [8] | [9] | [10]

O=CNNC=O
inactive: [1] | [2] | [11] | [4] | [5] | [6] | [7] | [10]

CCCCCCC(O)CCOC(C)=O (configuration not stated)
inactive: [1] | [2] | [11] | [4] | [5] | [6] | [7] | [10] | [18] | [19]

CC(=O)Oc1cccc(O)c1
inactive: [1] | [2] | [11] | [4] | [5] | [6] | [7] | [9] | [10] | [18] | [19]

CCOC(=O)N1CCC(Nc2ccc(Cl)cc2N)CC1
inactive: [1] | [2] | [11] | [6] | [7] | [8] | [9] | [10]

CN=C(N)NC(=O)Nc1c(C)cccc1C
inactive: [1] | [2] | [11] | [4] | [5] | [6] | [8] | [9] | [10] | [18] | [19]

CC(=O)OCCC(C)CC(C)(C)C (configuration not stated)
inactive: [2] | [11] | [4] | [5] | [6] | [9] | [10] | [18] | [19]
active: [1] 11 µM

O=C(O)CN1C(=O)c2cccc3cccc(c23)C1=O
inactive: [1] | [2] | [11] | [4] | [5] | [6] | [8] | [9] | [10] | [18] | [19]

CCCCCCCCCCCC(=O)OCC(O)CO (configuration not stated)
active: [1] 54.9 µM
inactive: [11] | [3] | [20] | [4] | [6] | [7] | [9] | [10] | [18] | [19]

O=C(NS(=O)(=O)/C=C/c1ccccc1)c1ccc(F)cc1Cl
active: [19] 13.7 µM
inactive: [2] | [11] | [3] | [4] | [6] | [8] | [9] | [10] | [18]

Cc1c(C2(c3cc(Br)c(O)c(Br)c3C)OS(=O)(=O)c3ccccc32)cc(Br)c(O)c1Br
inactive: [2] | [9] | [19]
active: [11] 7.47 µM | [3] 13.3 µM | [4] 14.9 µM | [6] 14.9 µM | [7] 18.8 µM | [8] 11.8 µM | [10] 18.8 µM | [18] 11.8 µM

CNCc1ccc(NC(=O)c2c[nH]c3c2C(=O)CCC3)cc1
active: [9] 1.72 µM
inactive: [1] | [11] | [3] | [4] | [5] | [6] | [10] | [18] | [19]

COc1ccc(-c2cc(=S)ss2)cc1
inactive: [2] | [11] | [3] | [6] | [8] | [10]
active: [20] 26.6 µM | [5] 15.5 µM | [9] 23.7 µM

CC(C)C(=O)OCCOc1ccccc1
inactive: [2] | [11] | [3] | [20] | [4] | [5] | [6] | [7] | [8] | [9] | [10]

Oc1ccc2c(c1)Cc1ccccc1-2
inactive: [2] | [11] | [3] | [4] | [6] | [7] | [8] | [10] | [18] | [19]
active: [9] 61.1 µM

CC(=O)OCC(=O)[C@@]1(OC(C)=O)[C@@H](C)C[C@H]2[C@@H]3C[C@H](F)C4=CC(=O)C=C[C@]4(C)[C@@]3(F)[C@@H](O)C[C@@]21C
inactive: [2] | [11] | [3] | [4] | [5] | [6] | [7] | [8] | [9] | [10]

CC(=O)c1ccc[nH]1
inactive: [2] | [11] | [3] | [20] | [4] | [6] | [7] | [10]
